The test deals with Vero E6 infected with SARS-CoV-2. Kind of test: morphology score (similarity to uninfected cells); higher = more like uninfected cells. As to conditions: 24 h.
With `O=C(O)Cc1cccc(OCCCN(Cc2cccc(C(F)(F)F)c2Cl)CC(c2ccccc2)c2ccccc2)c1` (10 µM), the morphology score is 0.267. To `c1cnc(SCc2cccnc2)nc1` [tasuldine] (10 µM) belongs 0.175; to `CCCCn1c(=O)c2[nH]c(C34CC5CC(CC3C5)C4)nc2n(CCCO)c1=O` (10 µM), -0.0475; to `Oc1cc(O)c2c(c1)O[C@H](c1ccc(O)c(O)c1)[C@@H](O)C2` [cianidanol] (10 µM), -0.0417. `COc1ccc2cc1Oc1ccc(cc1)C[C@H]1c3c(cc4c(c3Oc3cc5c(cc3OC)CCN(C)[C@@H]5C2)OCO4)CCN1C` [cepharanthine] (10 µM) yielded a morphology score of 0.461.

`CCOC(=O)[C@@H](N)Cc1ccc(O)c(O)c1` [etilevodopa] (10 µM) returned a morphology score of -0.149. To `NCCc1cc[nH]n1` [betazole] (10 µM) belongs -0.0835; to `Cc1cccn2c(=O)c(-c3nnn[nH]3)cnc12` [pemirolast] (10 µM), 0.106; to `CCCCNc1ncc2c(-c3ccc(CN4CCN(C)CC4)cc3)cn([C@H]3CC[C@H](O)CC3)c2n1` (10 µM), -0.164. Then `Cc1cccc(C)c1NC(=O)[C@@H](C)N` [tocainide] (10 µM), with -0.0832. Then `CC(C)(O)c1coc(S(=O)(=O)NC(=O)Nc2c3c(cc4c2CCC4)CCC3)c1` (10 µM), with 0.0866. The molecule `C[C@H](Cc1ccc(O)c(O)c1)[C@@H](C)Cc1ccc(O)c(O)c1` [masoprocol] (10 µM) gave a morphology score of 0.0645.

Molecule `C[C@H](Cc1cc2c(c(C(N)=O)c1)N(CCCO)CC2)NCCOc1ccccc1OCC(F)(F)F` [silodosin] (10 µM) had a morphology score of -0.144.

The molecule `Cc1cc(O)c2c(c1)C(=O)c1cccc(O)c1C2=O` [chrysophanic-acid] (10 µM) came in with a morphology score of -0.0993. Then `Cc1cc(=O)n(-c2ccccc2)[nH]1` [N-demethylantipyrine] (10 µM), with 0.121; and `C#C[C@]1(O)CC[C@H]2[C@@H]3CCC4=CC(=O)CCC4=C3C=C[C@@]21CC` [gestrinone] (10 µM), with 0.0853.

Regarding `C[C@@H]1CCO[C@H]2Cn3cc(C(=O)NCc4ccc(F)cc4F)c(=O)c(O)c3C(=O)N12` [dolutegravir] (10 µM), the morphology score is 0.0816. To `CCC(CC)COC(=O)[C@H](C)N[P@](=O)(OC[C@H]1O[C@@](C#N)(c2ccc3c(N)ncnn23)[C@H](O)[C@@H]1O)Oc1ccccc1` [Remdesivir] (10 µM) belongs 0.761; to `O=C(COc1ccc(C(=O)c2ccccc2)cc1)NC1CCN(Cc2ccccc2)CC1` [adiporon] (10 µM), 0.0636. Then `Nc1ncnc2c1C(=O)N(c1ccc([C@H]3CC[C@H](CC(=O)O)CC3)cc1)CCO2` (10 µM), with 0.118. Then `Cc1cc(C)cc(OCC2CNC(=O)O2)c1` (stereo not drawn) [metaxalone] (10 µM), with 0.134; and `CCC(=O)OCC(=O)[C@@]1(OC(=O)CC)[C@H](C)C[C@H]2[C@H]3[C@H]([C@@H](O)C[C@@]21C)[C@@]1(C)C=CC(=O)C=C1C[C@H]3Cl` [alclometasone-dipropionate] (10 µM), with 0.139; and `COc1cc(C[C@@H](CO)[C@H](CO)Cc2ccc(O)c(OC)c2)ccc1O` [secoisolariciresinol-(-)] (10 µM), with -0.0638.

`Cc1ccc(C(=O)Nc2ccc(CN3CCN(C)CC3)c(C(F)(F)F)c2)cc1C#Cc1cnc2cccnn12` [ponatinib] (10 µM) yielded a morphology score of 0.435. `CCCCCCCCCCOc1cc2c(O)c(C(=O)OCC)cnc2cc1OCC` [decoquinate] (10 µM) yielded a morphology score of 0.147. In the case of `Cn1c(=O)c2[nH]cnc2n(C)c1=O` [aminophylline] (10 µM), the morphology score worked out at 0.187. `CC(C)(C)c1ccc(C(=O)Nc2cn3cc(-n4ccnc4)ccc3n2)cc1` (10 µM) registered a morphology score of -0.0468. To `O=C(Nc1cc(C(F)(F)F)cc(C(F)(F)F)c1)c1cnc(Cl)nc1C(F)(F)F` (10 µM) belongs -0.17; to `CN1CCN(CCOc2cc(OC3CCOCC3)c3c(Nc4c(Cl)ccc5c4OCO5)ncnc3c2)CC1` [saracatinib] (10 µM), -0.132. To `CC(C)(C)c1nc(-c2cccc(NS(=O)(=O)c3c(F)cccc3F)c2F)c(-c2ccnc(N)n2)s1` [dabrafenib] (10 µM) belongs 0.245.

In turn, `COc1cc2ncnc(Nc3ccc(Oc4ccccc4)cc3)c2cc1OC` [SRC-kinase-inhibitor-I] (0.833333 µM) yielded a morphology score of 0.0162. The molecule `CC(=O)NC1CCSC1=O` (stereo not drawn) [citiolone] (10 µM) came in with a morphology score of -0.0164. `NCCc1c[nH]c2ccc(O)cc12` [serotonin] (10 µM): the morphology score came to 0.0634.

The record behind these values is the supplement of paper PMC13380429.
